# Records with an inconclusive call do not appear. Where a call stands in place of a potency, no number is given. The source made the active and inactive calls. Unless noted, calls follow the shape of the dose curve; as a rule, active = well fitted curve in the direction sought with a large enough effect; inconclusive = small, poorly fitted or top-dose-only effect, or another doubt; inactive = no such curve, though single readings can be large; an effect the other way counts as inactive or inconclusive.
# Legend:
# [1] = molecular target: Pyruvate kinase PKM (Homo sapiens) (UniProt P14618); experiment: qHTS Assay for Activators of Human Muscle Pyruvate Kinase (AID 954; active = well fitted curve in the direction sought with a large enough effect, not every such curve was filed as active); conditions: purified human muscle pyruvate kinase, luciferase-coupled luminescence, 1 h; series mostly up to 57.5 µM
# Chain of Pyruvate kinase PKM (Homo sapiens) (P14618 whole entry, looked up): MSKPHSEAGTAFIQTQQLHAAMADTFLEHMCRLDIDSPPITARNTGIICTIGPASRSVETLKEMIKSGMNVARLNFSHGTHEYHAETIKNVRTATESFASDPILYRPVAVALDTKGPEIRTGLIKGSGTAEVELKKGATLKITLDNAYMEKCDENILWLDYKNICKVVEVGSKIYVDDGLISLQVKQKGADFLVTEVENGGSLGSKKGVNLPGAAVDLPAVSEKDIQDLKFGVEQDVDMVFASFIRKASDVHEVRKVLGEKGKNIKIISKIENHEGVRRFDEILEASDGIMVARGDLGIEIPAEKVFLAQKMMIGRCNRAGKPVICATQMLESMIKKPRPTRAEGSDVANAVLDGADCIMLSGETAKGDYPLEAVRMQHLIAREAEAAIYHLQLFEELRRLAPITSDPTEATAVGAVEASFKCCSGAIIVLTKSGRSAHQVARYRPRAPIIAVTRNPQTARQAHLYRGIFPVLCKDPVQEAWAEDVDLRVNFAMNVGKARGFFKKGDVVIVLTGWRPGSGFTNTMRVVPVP
# How it was run: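 Screening used highly purified human pyruvate kinase M2 under submaximal activity, with PEP at its Km and ADP below Km. After an hour at room temperature, ATP was read by luciferase luminescence.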
# [2] = molecular target: Rap guanine nucleotide exchange factor 4 (Homo sapiens) (UniProt Q8WZA2); experiment: Confirmatory qHTS for agonist of cAMP-regulated guanine nucleotide exchange factor 4 (EPAC2) (AID 1645884); conditions: EPAC2 GEF activity, Rap1B-BODIPY-GDP fluorescence, percent relative to cAMP agonist control; series mostly up to 154 µM;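 also: nucleotide exchange releases bodipy-GDP from Rap1 and this lowers its fluorescence; nearly all actives have a fitted effect of over 65% in size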
# Chain of Rap guanine nucleotide exchange factor 4 (Homo sapiens) (Q8WZA2 whole entry, looked up, the tested form may be a part): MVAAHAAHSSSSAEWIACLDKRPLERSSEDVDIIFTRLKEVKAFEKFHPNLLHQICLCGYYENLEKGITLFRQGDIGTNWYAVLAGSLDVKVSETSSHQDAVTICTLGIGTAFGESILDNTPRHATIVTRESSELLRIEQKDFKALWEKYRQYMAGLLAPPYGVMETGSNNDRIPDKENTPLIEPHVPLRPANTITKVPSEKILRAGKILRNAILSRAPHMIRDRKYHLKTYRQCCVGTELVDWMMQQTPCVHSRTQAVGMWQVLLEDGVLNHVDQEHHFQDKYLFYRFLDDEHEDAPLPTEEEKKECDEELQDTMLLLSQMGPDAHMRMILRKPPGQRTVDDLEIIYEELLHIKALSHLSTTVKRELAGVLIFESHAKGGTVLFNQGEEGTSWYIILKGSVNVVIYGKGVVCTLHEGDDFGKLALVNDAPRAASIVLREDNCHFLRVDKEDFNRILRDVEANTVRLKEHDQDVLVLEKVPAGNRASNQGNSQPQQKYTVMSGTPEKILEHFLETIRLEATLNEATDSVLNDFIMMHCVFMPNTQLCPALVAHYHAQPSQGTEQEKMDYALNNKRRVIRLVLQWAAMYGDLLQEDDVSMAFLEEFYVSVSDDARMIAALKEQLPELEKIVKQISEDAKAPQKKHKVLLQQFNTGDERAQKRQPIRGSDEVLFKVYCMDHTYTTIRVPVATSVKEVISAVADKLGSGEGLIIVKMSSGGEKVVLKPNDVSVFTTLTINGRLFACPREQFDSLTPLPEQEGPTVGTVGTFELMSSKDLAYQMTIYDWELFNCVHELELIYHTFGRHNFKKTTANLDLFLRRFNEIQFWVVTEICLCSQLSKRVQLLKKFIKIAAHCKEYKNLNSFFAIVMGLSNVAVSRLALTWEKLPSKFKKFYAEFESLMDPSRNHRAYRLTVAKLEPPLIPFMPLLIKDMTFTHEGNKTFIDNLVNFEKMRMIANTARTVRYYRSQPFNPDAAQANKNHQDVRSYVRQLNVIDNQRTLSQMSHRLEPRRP
# [3] = Primary qHTS for inhibitors of nuclear receptor binding SET domain protein 2 (NSD2) in an isogenic RCH-ACV NSD2 p.E1099K mutant (9B) (AID 1645876); conditions: RCH-ACV NSD2 E1099K (9B) viability, CellTiter-Glo, 72 h; series mostly up to 44.9 µM; also: potency is read from the fitted curve at half-maximal effect; nearly all actives have a fitted effect of over 70% in size
# [4] = Primary qHTS for inhibitors of nuclear receptor binding SET domain protein 2 (NSD2) in an RCH-ACV wild type WT cells (2C) (AID 1645877); conditions: RCH-ACV (leukaemia line) NSD2 WT (2C) viability, CellTiter-Glo, 72 h; series mostly up to 44.9 µM; also: potency is read from the fitted curve at half-maximal effect; nearly all actives have a fitted effect of over 70% in size
# [5] = tested on: Nanoluciferase (engineered Oplophorus gracilirostris luciferase); experiment: Primary Nanoluciferase (NLuc) qHTS assay for identification of artifact compounds. (AID 1845222); conditions: NLuc-conditioned medium, Nano-Glo luminescence, 5 min; series mostly up to 54.1 µM
# How it was run: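 Compounds are pinned into diluted (1:55) conditioned medium of NLuc-expressing S16 cells and held 15 min at room temperature protected from light. Nano-Glo substrate follows, and luminescence is read 5 min later.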
smiles,measurement,setting,value
O=C(Nc1cc(C(=O)Nc2ccc(S(=O)(=O)O)cc2S(=O)(=O)O)cc(C(=O)Nc2ccc(S(=O)(=O)O)cc2S(=O)(=O)O)c1)Nc1cc(C(=O)Nc2ccc(S(=O)(=O)O)cc2S(=O)(=O)O)cc(C(=O)Nc2ccc(S(=O)(=O)O)cc2S(=O)(=O)O)c1,outcome,[1],inactive
COc1ccc(NS(=O)(=O)c2ccc3c(c2)[C@H]2C=CC[C@H]2[C@@H](c2ccc(C(=O)O)cc2)N3)cc1,outcome,[2],inactive
O=C(CCCCCCC(=O)Nc1ccc(C2OC(CSc3nc(-c4ccccc4)c(-c4ccccc4)o3)CC(c3ccc(CO)cc3)O2)cc1)NO (stereo not given),Potency,[3],5.15 µM (active)
same,Potency,[4],3.65 µM (active)
same,Potency,[5],inactive
